Experimental data taken from PubChem BioAssay (Tox21).
Inconclusive results are not listed. Calls of active or inactive are those of the source. Calls follow the shape of the dose curve; as a rule, active = well fitted cell-killing curve with a large enough effect in the repeat runs; inconclusive = weak or mixed curves, or effect the other way; inactive = flat fitted curve, though single readings scatter.

Assay: qHTS assay to identify small molecule agonists of the TGF-beta/Smad signaling pathway - cell viability counter screen (AID 1346829); also: top concentration of the series differs between compounds; nearly all actives have a fitted effect of over 45% in size
Conditions: SBE-bla HEK293T viability, CellTiter-Glo luminescence, 5 h; series mostly up to 76.8 µM; activity change, negative = cytotoxicity: at the top concentration
Method in brief: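 Cytotoxicity counter screen: CellTiter-Glo luminescence (30 min, room temperature) measured in the SBE-bla HEK 293T reporter wells after 5 hr compound treatment at 37 C and the 2 hr substrate step.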
% is scaled to controls: 0 for no effect and ±100 for the full control effect.

Row | SMILES | activity change, negative = cytotoxicity
1 | COc1ncc(F)c2nc(S(=O)(=O)Nc3c(F)cccc3F)nn12 | -13.1% [at 35.3 µM] (inactive)
2 | CC(C1CC1)C(O)(Cn1cncn1)c1ccc(Cl)cc1 (configuration not stated) | 1.84% (inactive)
3 | CCCCOP(=O)(O)OCCCC | 5.84% (inactive)
4 | CN(N=O)C(N)=O | -17.7% (inactive)
5 | OCCSCSCCO | 0.321% (inactive)
6 | ClCC(Cl)Cl | 4.8% (inactive)
7 | O=C(O)c1cccc(Cl)c1 | -18.3% (inactive)
8 | CS(=O)(=O)c1cc(C(F)(F)F)ccc1C(=O)c1cnoc1C1CC1 | 22.2% (inactive)
9 | CC1CN1P(=O)(N1CC1C)N1CC1C (configuration not stated) | 3.16% (inactive)
10 | COC(=O)c1ccccc1S(=O)(=O)NC(=O)Nc1nc(C)cc(C)n1 | -8.06% (inactive)
11 | CCSC(=O)N(CC)C1CCCCC1 | 0.981% (inactive)
12 | CC(=O)CC(c1ccc(Cl)cc1)c1c(O)c2ccccc2oc1=O (configuration not stated) | -3.41% (inactive)
13 | CCOP(=O)(OCC)OP(=O)(OCC)OCC | 0.144% (inactive)
14 | CNC(=O)Oc1ccccc1C1OCCO1 | -8.76% (inactive)
15 | N#CCCC#N | -7.96% (inactive)
16 | COC(=O)c1ccccc1S(=O)(=O)NC(=O)N(C)c1nc(C)nc(OC)n1 | 0.937% (inactive)
17 | Cc1ncc(CNC(=O)N(CCCl)N=O)c(N)n1 | 0.0826% [at 35.3 µM] (inactive)
18 | Clc1ccccc1N1CCNCC1 | 1.27% [at 35.3 µM] (inactive)
19 | O=P(O)(Oc1ccccc1)Oc1ccccc1 | 3.15% (inactive)

Row | SMILES | activity change, negative = cytotoxicity
20 | BrCCCCCCBr | 12.1% (inactive)
21 | C[N+](C)=CCl | -1.91% (inactive)
22 | O=c1oc2ccccc2c(O)c1C1CCCc2ccccc21 (configuration not stated) | -2.67% (inactive)
23 | O=C(Oc1ccc(Br)cc1)N1CCN2CCC1CC2 | 0.891% (inactive)
24 | COc1cc(OC)nc(NC(=O)NS(=O)(=O)c2ncccc2C(=O)N(C)C)n1 | 12.8% (inactive)
25 | Cc1cc(C)c(C(=O)P(=O)(C(=O)c2c(C)cc(C)cc2C)c2ccccc2)c(C)c1 | -7.05% (inactive)
26 | ClC(Cl)Br | -0.301% (inactive)
27 | Cc1coc2c1CCC(C)C2 (configuration not stated) | -7.6% (inactive)
28 | C[C@]12CC[C@H]3[C@@H](CC=C4C[C@@H](O)CC[C@@]43C)[C@@H]1CC[C@@H]2O | 7.12% [at 35.3 µM] (inactive)
29 | O=NN1CCCCC1 | -4.98% (inactive)
30 | O=[N+]([O-])c1ccc(CBr)cc1 | -0.129% (inactive)
31 | C=CC1CC=CCC1 (configuration not stated) | 3.79% (inactive)
32 | CC(C)NCC(O)c1ccc(N)c(C#N)c1 (configuration not stated) | 14.6% [at 35.3 µM] (inactive)
33 | COc1cc(C[C@@H](C)N)c(OC)cc1C | -0.296% (inactive)
34 | c1ccc(N2CCNCC2)cc1 | 2.82% [at 35.3 µM] (inactive)
35 | CNC(=O)Oc1cccc(C(C)C)c1 | 4.67% (inactive)
36 | CC1=NNC(=O)N(/N=C/c2cccnc2)C1 | 16.7% (inactive)
37 | CCC(=O)c1ccccc1 | -16.1% (inactive)
